# The supplement of paper PMC6555819
# Columns and labels:
# Assay in all cases: PBM binding z-score (relative to random genomic background probes); higher = stronger binding; sequences stand for … in GC…GCGATTGACAGCGTAGAATGAAGG
# [1] = system: FXR:RXRa (NR concentration 270 nM, RXRa partner concentration 90 nM)
# Procedure, shortened: (§1)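 Antibodies against each partner of ligand-free nuclear receptor dimers (one per run) detected binding on custom Agilent 4×180K protein-binding microarrays after 1 h incubation. The double-stranded probes had 34-nt variable regions carrying direct-repeat seeds, single-nucleotide variants, half-site ablations and random human genomic background sequences. Binding z-scores, from regression-normalized fluorescence, use the random background probes as reference.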
# [2] = system: LXRa:RXRa (NR concentration 270 nM, RXRa partner concentration 90 nM)
# Procedure, shortened: as §1
# [3] = system: LXRa homodimer (NR concentration 270 nM)
# Procedure, shortened: as §1
# [4] = system: LXRb:RXRa (NR concentration 270 nM, RXRa partner concentration 90 nM)
# Procedure, shortened: as §1
# [5] = system: LXRb homodimer (NR concentration 270 nM)
# Procedure, shortened: as §1
# [6] = system: PPARa:RXRa (NR concentration 270 nM, RXRa partner concentration 90 nM)
# Procedure, shortened: as §1
# [7] = system: PPARg:RXRa (NR concentration 180 nM, RXRa partner concentration 90 nM)
# Procedure, shortened: as §1
# [8] = system: PPARg:RXRa 270nM:90nM, anti-RXR (NR concentration 270 nM, RXRa partner concentration 90 nM)
# Procedure, shortened: as §1
# [9] = system: PPARg:RXRa 30nM:10nM, anti-RXR (NR concentration 30 nM, RXRa partner concentration 10 nM)
# Procedure, shortened: as §1
# [10] = system: PPARg:RXRa 90nM:30nM, anti-RXR (NR concentration 90 nM, RXRa partner concentration 30 nM)
# Procedure, shortened: as §1
# [11] = system: PPARg:RXRa DBDmut IVT, anti-RXR (DBD mutation: RXRa K156A/R161A, NR concentration 270 nM, RXRa partner concentration 90 nM)
# Procedure, shortened: as §1
# [12] = system: PPARg:RXRa IVT, anti-PPARg (NR concentration 270 nM, RXRa partner concentration 90 nM)
# Procedure, shortened: as §1
# [13] = system: PPARg DBDmut:RXRa IVT, anti-PPARg (DBD mutation: PPARg1 K132A/R137A, NR concentration 270 nM, RXRa partner concentration 90 nM)
# Procedure, shortened: as §1
# [14] = system: PPARg DBDmut IVT, anti-PPARg (DBD mutation: PPARg1 K132A/R137A, NR concentration 270 nM)
# Procedure, shortened: as §1
# [15] = system: PPARg homodimer (NR concentration 180 nM)
# Procedure, shortened: as §1
# [16] = system: PXR:RXRa (NR concentration 270 nM, RXRa partner concentration 90 nM)
# Procedure, shortened: as §1
# [17] = system: PXR homodimer (NR concentration 270 nM)
# Procedure, shortened: as §1
# [18] = system: RARa:RXR (NR concentration 270 nM, RXRa partner concentration 90 nM)
# Procedure, shortened: as §1
# [19] = system: RARa homodimer (NR concentration 270 nM)
# Procedure, shortened: as §1
# [20] = system: RARb:RXRa (NR concentration 270 nM, RXRa partner concentration 90 nM)
# Procedure, shortened: as §1
Sequence,PBM binding z-score [1],PBM binding z-score [2],PBM binding z-score [3],PBM binding z-score [4],PBM binding z-score [5],PBM binding z-score [6],PBM binding z-score [7],PBM binding z-score [8],PBM binding z-score [9],PBM binding z-score [10],PBM binding z-score [11],PBM binding z-score [12],PBM binding z-score [13],PBM binding z-score [14],PBM binding z-score [15],PBM binding z-score [16],PBM binding z-score [17],PBM binding z-score [18],PBM binding z-score [19],PBM binding z-score [20]
GGAACGAGTGCAAAGTTGATAGCATCTGTCGACG,0.106,-0.0741,-0.379,-0.315,-0.482,1.8,2.13,3.33,0.95,3.02,-0.204,0.102,-0.12,0.22,-0.16,0.715,0.211,0.728,-0.6,0.396
TCTTGTAGATCAGCAGCTTAAGAAAGCTGGCCAA,-0.0933,-0.339,-0.557,-0.411,-0.692,0.41,-0.825,0.886,2.45,1.69,1.33,-0.294,-1.1,-0.39,-0.337,-0.0714,-0.755,0.087,-0.736,-0.491
CGAACTAGGTCATTGACAGGACATTGAATAGTAA,3.53,3.53,1.19,2.32,0.107,4.56,7.27,6.42,4.27,5.95,8.1,8.23,1.94,1.62,1.29,2.35,0.404,2.06,0.367,3.52
CATACAGGGTCAGCTCGGCCAGAGTAGGGACGGC,4.13,2.91,-0.117,2.06,0.463,3.97,2.99,2.64,0.565,1.72,0.771,2.11,1.08,0.134,0.989,2.02,0.0599,2.97,0.394,4
CTCGAAAAGTCGGTTGAGGTGAGTATACGGATAA,0.673,0.0454,-0.319,-4.02e-05,-0.053,0.458,-0.07,-0.172,0.085,-0.0769,-0.249,0.59,-0.0972,-0.5,0.0605,-0.0703,-0.0272,1.45,0.0114,0.371
TGAATGAGGTTAAAGATCAGGGTACGTGGCGTCG,2.96,2.35,-0.149,1.67,0.353,4.43,5.59,6.33,4.71,6.42,2.05,3.93,1.21,0.291,1.09,2.14,-0.073,3.31,-0.532,2.21
ACTCAGAGGACAAAGGTCAGAGCTACGCCAGTGA,4.51,4.87,1.72,3.52,0.532,5.3,7.56,7.42,5.13,7.46,1.49,3.79,-0.0394,-0.208,3.47,4.07,0.501,5.53,1.81,4.71
GCTAGCAGGCCATTTGCGTCACTCAATGACGGGC,-0.489,-0.808,-0.589,-1.15,-0.965,-0.622,0.189,-0.578,-0.911,-0.185,1.06,-0.0589,-0.895,-0.638,-1.08,-0.562,-0.856,-0.774,-1.25,-0.167
ATATGTATGTTAGCTGGGGTCATTCAGACTAGGC,3.96,4.22,1.92,4.33,1.31,4.48,2.06,2.85,1.26,2.08,2.2,2.3,1.51,1.76,1.82,5.63,2.99,5.55,0.578,2.6
TCTTGTAGATCAACAGGTTAAGAAAGCTGGCCAA,0.41,0.634,-0.164,0.757,-0.124,1.33,0.000535,1.83,2.88,2.37,1.96,0.82,0.047,0.206,0.081,0.51,0.0471,0.981,-0.173,0.375
CCGAGTACGTTATGGGGCATTCAGGCAACGGTGA,-0.345,-0.442,-0.712,-0.213,-0.602,-0.079,0.408,-0.152,-0.465,-0.83,0.389,0.0516,-0.885,-0.78,-0.751,-0.602,-0.398,-0.541,-0.162,0.16
CCTACTGGGCCACGAAAGGTCATTGTTTCAGTGA,3.44,5.19,5.22,4.29,0.43,4.61,4.26,4.79,1.73,4.24,5.79,6.05,1.13,0.571,3.37,5.45,2.06,5.42,0.917,4.06
CATACAGGGTCAGCTAGGCCAGAGTGGGGACGGC,4.45,2.94,0.0582,2.72,0.724,4.31,2.96,3.01,0.597,1.9,1.06,2.57,-0.069,1.07,1.44,2.19,0.0916,2.78,0.651,4.03
CATCCAGGGTCAGCTAGGCCAGAGTAGGGACGGC,4.57,3.12,-0.152,2.1,0.239,4.34,2.97,3.3,0.549,1.89,0.695,2.52,0.576,0.124,1.54,2.31,-0.182,3.25,0.407,4.03
CGTCCAAAGTCAATGCTAGGTCAGTGAAAGCATT,0.216,0.789,0.816,0.482,-0.125,0.696,-0.177,-0.216,-0.538,-0.284,0.0357,0.544,-0.669,-0.616,1.04,0.434,-0.027,1.07,0.396,1.68
CGAACTAGGTCATTGACAGGAAAGTGAATAGTAA,4.94,2.6,0.115,2.01,-0.078,4.67,7.36,6.32,3.65,5.55,7.79,8.25,2.11,2.92,1.37,1.37,0.599,2.02,0.0841,3.59
CCGAGTAGGTTTTGGGGCATTCAGGCAACGGTGA,0.199,0.0127,-0.127,0.177,-0.134,0.31,-0.0212,0.955,-0.147,0.58,0.795,0.696,-0.353,-0.0504,0.76,-0.31,-0.0267,0.2,0.947,0.205
CCAGACAGGTGAGAAGGAAACTCAGCCTCGATTA,0.0152,-0.159,0.111,-0.146,-0.36,0.0665,0.519,0.482,-0.0162,0.249,1.07,0.281,0.656,-0.614,0.615,-0.158,0.143,0.0468,0.447,0.0743
CGTCCAAGGTCATGGTCAGTGAAAGAGACTCGAA,6.75,5.27,0.622,4.03,0.455,5.74,5.32,5.75,2,4.28,3.19,3.62,0.127,0.155,3.09,3.98,0.701,4.83,1.11,5.11
AGAATGAGGTTATGATCAGGGAAACAGAATACAT,1.66,1.52,-0.0293,1.41,-0.275,2.83,1.86,1.65,1.17,1.03,1.69,2.07,1.68,0.713,0.605,1.02,0.186,1.6,0.566,1.42
ATCTCTAGGTAAAGTTCAGTGGAAGATCGATAGA,1.56,2.02,1.68,1.29,1.27,2.23,2.75,3.85,2.32,3.46,2.46,2.61,1.21,1.71,1.29,2.07,1.8,1.44,1.81,2.86
TCTGGTAGATCAATAGAGGTTAAGAAAGTGCGCT,0.764,3.4,0.62,1.81,-0.161,1.62,-0.137,1.4,2.44,1.78,1.4,0.577,0.241,0.106,0.418,3,0.367,1.75,0.0136,0.93
TAGCCTAGGTCATGTGGGCCAGTATAGTGTCGGC,4.35,2.97,0.553,1.85,0.185,3.53,2.11,2.75,0.388,1.46,1.81,3.41,-0.502,-0.513,0.832,1.47,-0.447,2.33,-0.278,3.81
TCTTGTAGATCAATAGAGGTTAAGATAGTGCGCT,1.04,3.81,0.813,1.97,-0.0819,1.99,0.479,1.59,2.43,2.03,1.55,0.959,0.251,0.77,0.455,2.26,-0.0224,2.09,0.236,0.832
GATACTGGGTCAAGGCCAGAGTACGCGTATTGAT,2.37,1.21,-0.0541,1.22,-0.791,4.05,5.9,5.27,2.7,4.74,6.7,7.44,0.217,1.07,1.49,1.23,-0.00412,1.72,0.506,3.48
CCTATTAGTTGACCATAAAGGCAACCGAAGCTCG,0.384,0.566,0.992,0.76,0.816,-0.0568,0.377,0.275,0.147,0.00767,0.277,0.572,0.612,1.06,1.55,0.343,1.08,0.436,2.45,0.404
